Counter-ions that a name gives are not always drawn.

This assay relates to Saccharomyces cerevisiae BY4741 SeMeCo community. The assay is described as follows: z-score of subpopulation abundance vs DMSO median, subpopulation auxotrophic for HL; higher = larger share of this subpopulation than in DMSO controls. The note with it: 10 µM; 24 h; SM minimal medium; subpopulation (auxotrophy): HL. The method in brief:
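Automated confocal microscopy of paraformaldehyde-fixed cells was used to follow a Saccharomyces cerevisiae BY4741 community carrying four plasmids, each restoring one auxotrophy and encoding a distinct fluorescent protein. The community was pre-grown overnight to OD600 1.0, diluted to 0.3, and added at 70 µl to 384-well plates acoustically predosed with library drugs (10 µM final) for 24 h of growth in minimal SM medium. Single-auxotroph fluorescent strains set thresholds and autofluorescence correction, and each subpopulation's abundance was scored as a z-score against the vehicle-well median.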
As for `CN(C)[C@@H](CCOc1cccc2ccccc12)c1ccccc1` [Dapoxetine HCl], the “z-score of subpopulation abundance” value amounted to 0.57.

As for `CC1(C)S[C@@H]2[C@H](NC(=O)Cc3ccccc3)C(=O)N2[C@H]1C(=O)O.CCN(CC)CCOC(=O)c1ccc(N)cc1` [Penicillin G Procaine], the “z-score of subpopulation abundance” value stood at 2.5. As for `Nc1ccc(S(=O)(=O)Nc2ccnn2-c2ccccc2)cc1` [Sulfaphenazole], the figure is -0.02; as for `C[C@@H]1CC(=O)NN=C1c1ccc(NN=C(C#N)C#N)cc1` [Levosimendan], -0.63; as for `COc1ccc2c(c1)c(CC(=O)OCC(=O)O)c(C)n2C(=O)c1ccc(Cl)cc1` [Acemetacin], 0.11.

For the compound `CC[C@H]1OC(=O)[C@H](C)[C@@H](O[C@H]2C[C@@](C)(OC)[C@@H](O)[C@H](C)O2)[C@H](C)[C@@H](O[C@@H]2O[C@H](C)C[C@H](N(C)C)[C@H]2O)[C@](C)(O)C[C@@H](C)CN(C)[C@H](C)[C@@H](O)[C@]1(C)O` [Azithromycin], the “z-score of subpopulation abundance” value was -0.27. As for `Clc1ccccc1C(c1ccccc1)(c1ccccc1)n1ccnc1` [Clotrimazole], the figure is 3.58. The value for `CO/N=C(\C(=O)N[C@@H]1C(=O)N2C(C(=O)O)=C(CSc3nc(=O)c(O)nn3C)CS[C@H]12)c1csc(N)n1` [Ceftriaxone Sodium Trihydrate] was 0.91; that for `CCOC(=O)C1=C(C)NC(C)=C(C(=O)OC)C1c1cccc(Cl)c1Cl` (stereo not given) [Felodipine] was 4.71; that for `O=C1CCc2cc(OCCCCc3nnnn3C3CCCCC3)ccc2N1` [Cilostazol] was -0.05. The value for `COc1cc(NS(=O)(=O)c2ccc(N)cc2)ncn1` [Sulfamonomethoxine] was -0.82; that for `NC(=O)N1c2ccccc2CC(=O)c2ccccc21` [Oxcarbazepine] was -0.1; that for `CCCCCc1ccc(C)cc1O` [Amylmetacresol] was -0.02. For `CCN(CC)CCOC(=O)c1ccc(N)cc1` [Procaine HCl], the “z-score of subpopulation abundance” value is -0.7. The value for `O=C(O)CCC(=O)Nc1ccc(S(=O)(=O)Nc2nccs2)cc1` [Succinylsulfathiazole] was -0.84. As for `N[C@@H]1CONC1=O` [D-Cycloserine], the figure is 0.99; as for `CCOC(=O)C1=C[C@]2(CC)CCCN3CCc4c(n1c1ccccc41)[C@@H]32` [Vinpocetine], 0.11.

As to `COc1ccc2cc(C(=O)O)ccc2c1` [6-Methoxy-2-naphthoic acid], the “z-score of subpopulation abundance” value came to 0.89.

As to `CCC(=O)c1c(O)cc(O)cc1O` [Flopropione], the “z-score of subpopulation abundance” value is -0.4. As for `Oc1c(Cl)cc(Cl)c(Cl)c1Cc1c(O)c(Cl)cc(Cl)c1Cl` [Hexachlorophene], the figure is 3.85; as for `CCCCCCCCc1ccc(CCC(N)(CO)CO)cc1` [Fingolimod], -1.71; as for `CC1(C)S[C@@H]2[C@H](NC(=O)[C@H](N)c3ccc(O)cc3)C(=O)N2[C@H]1C(=O)O` [Amoxicillin], -0.54. As to `CCCc1nc(C)c2c(=O)nc(-c3cc(S(=O)(=O)N4CCN(CC)CC4)ccc3OCC)[nH]n12` [Vardenafil HCl Trihydrate], the “z-score of subpopulation abundance” value is -0.13.

Turning to `CC[C@@]1(O)C(=O)OCc2c1cc1n(c2=O)Cc2cc3c(CN(C)C)c(O)ccc3nc2-1` [Topotecan HCl], the “z-score of subpopulation abundance” value stood at 0.17.

For the compound `CCC(C)(C)C(=O)O[C@H]1C[C@@H](C)C=C2C=C[C@H](C)[C@H](CC[C@@H]3C[C@@H](O)CC(=O)O3)[C@H]21` [Simvastatin], the “z-score of subpopulation abundance” value was 1.65. The value for `COCCCN1CCC(NC(=O)c2cc(Cl)c(N)c3c2OCC3)CC1` [Prucalopride] was -0.99. The value for `CO/N=C(\C(=O)N[C@@H]1C(=O)N2C(C(=O)O)=C(CSc3nc(C)c(CC(=O)O)s3)CS[C@H]12)c1csc(N)n1` [Cefodizime Sodium] was -0.84; that for `C1N2CN3CN1CN(C2)C3` [Methenamine] was -0.01; that for `CCc1c2c(nc3ccc(OC(=O)N4CCC(N5CCCCC5)CC4)cc13)-c1cc3c(c(=O)n1C2)COC(=O)[C@]3(O)CC` [Irinotecan HCl Trihydrate] was 0.06. Consider `C/C=C\c1ccc(O)c(OC)c1` [Isoeugenol], for which the “z-score of subpopulation abundance” value was -0.5.

The values above are taken from the supplement of paper PMC8975748.
